Active and inactive are the calls of the source. How the calls were made is not given here.
target: Pantothenate synthetase (Mycobacterium tuberculosis (strain ATCC 25618 / H37Rv)) (UniProt P9WIL5); assay: Coupled enzyme confirmation of inhibitors against recombinant Mtb PanC (AID 375); settings: coupled enzyme assay; at 10 µM, active compounds read high;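 further: 0% = full reaction with vehicle and 100% = no enzyme background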
Sequence (P9WIL5 whole entry, looked up): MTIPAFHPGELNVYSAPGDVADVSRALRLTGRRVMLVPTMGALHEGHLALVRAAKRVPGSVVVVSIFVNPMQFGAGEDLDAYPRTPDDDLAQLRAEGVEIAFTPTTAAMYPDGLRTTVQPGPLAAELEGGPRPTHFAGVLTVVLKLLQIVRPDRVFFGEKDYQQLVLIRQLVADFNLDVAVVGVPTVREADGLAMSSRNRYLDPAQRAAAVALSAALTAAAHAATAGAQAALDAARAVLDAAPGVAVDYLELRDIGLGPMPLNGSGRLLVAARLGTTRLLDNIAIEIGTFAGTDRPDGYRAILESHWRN

Row | SMILES | inhibition
1 | COc1ccc(N2CCN(Cc3nc4c(c(=O)[nH]c(=O)n4C)n3CC(C)=O)CC2)cc1 | 0% (inactive)
2 | O=C(Nc1ccc2c(c1)OCO2)c1nn(-c2ccccc2)c(=O)c2ccccc12 | 3% (inactive)
3 | CCCCNC(=O)NS(=O)(=O)c1ccc(C)cc1 | 0% (inactive)
4 | Cc1ccc(-n2c(SCC3CCCCO3)nnc2-c2ccco2)cc1 (configuration not stated) | 6% (inactive)
5 | COc1ccc(S(=O)(=O)NCc2ccco2)cc1-c1nnc2c3ccccc3c(C)nn12 | 8% (inactive)
6 | Nc1ncnc2oc(-c3ccco3)c(-c3ccco3)c12 | 2% (inactive)
7 | CC(C)(C)n1nc2c(c1NC(=O)COc1ccc(Cl)cc1)CSC2 | 0% (inactive)
8 | CN(C(=O)c1ccccc1Cl)c1ccccc1 | 2% (inactive)
9 | COC(=O)c1ccc(C2C(C#N)=C(N)Oc3cc(C)n(C)c(=O)c32)cc1 (configuration not stated) | 0% (inactive)
10 | COc1ccc(-c2cc(C(F)(F)F)nc(SCCC(=O)N3CCOCC3)n2)cc1 | 1% (inactive)
11 | Cc1nc2cc(N3CCCCC3)c(NC(=O)c3cccnc3)cc2c(=O)n1Cc1ccccc1 | 1% (inactive)
12 | CN(C(=O)c1ccccn1)c1nnc(-c2ccncc2)s1 | 0% (inactive)
13 | O=C(NCN1CCCCC1)c1cccnc1 | 0% (inactive)
14 | O=C(CSc1nc2ccccc2o1)N1CCN(c2ccc(Cl)cc2)CC1 | 0% (inactive)
15 | CCOC(=O)C1CCN(C(=O)Nc2ccc3nc(C)c(C)nc3c2)CC1 | 0% (inactive)
16 | CCOCC(=O)Nc1sc2c(c1C(=O)OCC)CCCC2 | 0% (inactive)
17 | Cc1c(NC(=O)c2nn(C)c(=O)c3ccccc23)c(=O)n(-c2ccccc2)n1C | 0% (inactive)

From PubChem BioAssay
